# Test results from PubChem BioAssay AID1454 (National Center for Advancing Translational Sciences (NCATS), 2008).
# About 550 (0.42%) of roughly 130,000 compounds were called active. Inconclusive results (about 4%) are left out. Calls come from the whole dose curve; as a rule, active = well fitted inhibition curve with a large enough effect; inconclusive = small, poorly fitted or top-dose-only effect, or effect the other way; inactive = flat fitted curve, though single readings scatter. The entries come from a sample that favours actives as a whole. A call without a number means that no potency is given here.
# Experiment: qHTS Assay for Inhibitors of the ERK Signaling Pathway using a Homogeneous Screening Assay; Stimulation with EGF; note: nearly all actives have a fitted effect of over 55% in size
# Settings: HEK293-V1b, EGF-stimulated phospho-ERK AlphaScreen; series mostly up to 11.5 µM
# Outline: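 Readout: AlphaScreen signal for phosphorylated ERK in lysed HEK293 cells stably expressing V1b. Stimulus 25 nM EGF, 5 min, following 30 min compound exposure. Data scaled to DMSO basal and full EGF activation.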
# Potency is the fitted concentration of half-maximal effect.
row,SMILES,Potency
1,CCC(C)N1C(=S)SC(C)(C)C1N(O)C(=O)NC1CCCCC1 (centres undefined),inactive
2,O=C(CN1CCN(Cc2ccc(F)cc2Cl)C1=O)NCc1cccs1,inactive
3,C/C(=N/NC(=O)CC(=O)N/N=C(\C)c1ccc([N+](=O)[O-])cc1)c1ccc([N+](=O)[O-])cc1,inactive
4,CN(C)/C=C(/C(=O)c1ccc(F)cc1)S(=O)(=O)c1ccc(F)cc1,inactive
5,Cc1nn(CCOc2ccc(Br)cc2)c(C)c1[N+](=O)[O-],inactive
6,O=C(Cc1ccc(F)cc1)N1CCN=C1SCc1cccc([N+](=O)[O-])c1,inactive
7,CCOC(=O)c1c(C)oc(C)c(C(=O)OCC)c1=O,inactive
8,Cc1nn(CC(=O)N/N=C/c2ccc(F)cc2)c(C)c1[N+](=O)[O-],inactive
9,Cc1cc(C)c2c(NC(=O)C3CC3)nn(C)c2n1,inactive
10,Cc1cc(=O)[nH]c(S)c1C#N,inactive
11,CC(C)N(Cc1nc(-c2ccc3c(c2)OCO3)no1)CC1CCC(=O)N1 (centres undefined),inactive
12,Cc1cccc(N=Nc2c(C)[nH]n(-c3ccccc3)c2=O)c1,7.08 µM (active)
13,O=C1CN(C(=O)CN2C(=O)NC3(CCCCC3)C2=O)c2ccccc2N1,inactive
14,O=C(NN1C(=O)C2C(C1=O)C1C=CC2C12CC2)c1ccccc1Cl (centres undefined),inactive
15,Cc1cccc(-n2c(Cc3cc(=O)[nH]c(=O)[nH]3)nnc2SCC(=O)Nc2cccc(C(F)(F)F)c2)c1,inactive
16,CCN1CCN(C(=O)c2ccc(CN(c3ccc(C)c(C)c3)S(C)(=O)=O)cc2)CC1,inactive
17,CC(C)C1Nc2c(C(=O)O)cccc2C(Nc2ccccc2C(=O)O)C1(C)C (centres undefined),inactive
18,O=c1oc2ccccc2cc1-c1csc(Nc2ccc(O)cc2)n1,39.8 µM (active)
19,Oc1ccc2ccccc2c1C=Nc1ccccc1,inactive
20,COc1ccc(OCC(O)CNCCNc2nccc(C(F)(F)F)n2)cc1 (centres undefined),inactive
21,CCOc1ccc(/C=C(/NC(=O)c2ccccc2)C(=O)NCCC(=O)O)cc1,inactive
22,N#C/C(=C\N1CCOCC1)S(=O)(=O)c1ccc(Cl)cc1,inactive
23,CC(=O)Nc1ccc(NC(=O)CSc2ncnc3c2cnn3Cc2ccccc2)cc1,inactive
24,Oc1ccc(-c2nnc(Nc3ccccc3)c3ccccc23)cc1,inactive
25,O=C(CCNc1n[nH]c(=O)[nH]c1=O)N/N=C\c1ccc(Br)cc1,inactive

row,SMILES,Potency
1,COc1ccc(Cl)cc1C(=O)NNC(=O)c1nc2nc(C)cc(C)n2n1,inactive
2,O=C(COC(=O)c1ccc(Cl)nc1)NCc1cccs1,inactive
3,Cc1cc(OCCCC(=O)NCCN2C(=O)S/C(=C\c3cccnc3)C2=O)ccc1Cl,inactive
4,COc1ccc(C/C(N)=N/OC(=O)c2ccco2)cc1OC,inactive
5,Cc1c(C(=O)O)nnn1-c1nonc1N,inactive
6,O=S(=O)(Nc1n[nH]c(C(F)(F)F)n1)c1ccccc1,inactive
7,Clc1ccc(Nc2ncnc3c2nnn3Cc2ccccc2)cc1,inactive
8,O=C(O)c1n[nH]nc1-c1ccccc1,inactive
9,O=C(NC1(C(F)(F)F)NC(=O)N(C2CCCCC2)C1=O)c1ccco1 (centres undefined),inactive
10,CC(C)(C)NC(=O)NCc1ccco1,inactive
11,COc1ccccc1Cn1c(CO)nc2ccccc21,inactive
12,CCC(=O)OCCNc1nc(-c2ccccc2)nc2ccccc12,inactive
13,O=C(COC(=O)c1ccccc1)Nc1cccc(S(=O)(=O)N2CCOCC2)c1,inactive
14,O=C1CC(c2c(F)cccc2Cl)C(n2cncn2)C(O)=C1C1NCCc2ccccc21 (centres undefined),inactive
15,CCN(CC)CCCSc1nc2ccccc2s1,inactive
16,O=S(=O)(c1cccc(-c2nnc3n2CCCCC3)c1)N1CCOCC1,inactive
17,COC(=O)c1cc(S(=O)(=O)N2CCC(C(N)=O)CC2)oc1C,inactive
18,CC(=O)Oc1c2c(c3c(c1CC=C(C)C)O[C@@]14C(=CC5CC1C(C)(C)OC4(C/C=C(\C)C(=O)O)C5=O)C3=O)OC(C)(CCC=C(C)C)C=C2 (some centres undefined),25.1 µM (active)
19,Cc1ccnc(NC(=O)c2ccc(Cl)c([N+](=O)[O-])c2)c1,inactive
20,O=C(CC(=O)N/N=C\c1ccc(F)cc1)NCCc1ccccc1,inactive
21,O=C(NNC(=S)NC(=O)c1cn(-c2ccccc2)nc1-c1ccccc1)c1ccncc1,inactive
22,CCOCCCNC(=O)C(NC(=O)Cc1c[nH]c2ccccc12)c1ccc(OC)cc1 (centres undefined),inactive
23,CCOc1ccc(C2NC(=S)NC3=C2CCc2ccccc23)cc1 (centres undefined),inactive
24,Cc1ccc(N/C=C/C(=O)c2ccccc2)cc1C,inactive
25,O=C(Nc1ccccc1Cl)/C(Cl)=C(\Cl)S(=O)c1ccccc1 (centres undefined),31.6 µM (active)

row,SMILES,Potency
1,O=C(NCc1ccco1)C(=O)c1cn(CC(=O)N2CCCCCC2)c2ccccc12,inactive
2,CC(=O)N(OCc1ccc(OC(C)C)c(Cl)c1)C(C)=O,inactive
3,Cn1c(SCC(=O)N2CCOCC2)nnc1-c1ccc2ncccc2c1,inactive
4,CCC(C)NC(=O)CN(C1CCCCC1)S(C)(=O)=O (centres undefined),inactive
5,CN(C)CCCn1c(SCCN2C(=O)c3ccccc3C2=O)nc2ccccc2c1=O,inactive
6,CC1=NNC(=O)C1CCC(=O)N/N=C(\C)c1ccc(Cl)cc1 (centres undefined),inactive
7,CCN(CC)CCCN=Cc1c(O)n(-c2ccc(C)cc2)c(=O)c2ccccc12,inactive
8,Oc1ccc(N=Cc2c(O)ccc3ccccc23)cc1,inactive
9,Cc1cc(C)nc(S/C=C/C(=O)c2ccccc2)n1,22.4 µM (active)
10,O=C(Nc1cc(Cl)cc(Cl)c1)C(NCCCO)c1ccccc1 (centres undefined),inactive
11,CC(C)n1cnc2c(Nc3cccc(Cl)c3)nc(N(CCO)CCCO)nc21,inactive
12,COc1ccc(N=Nc2ccc(O)c(P(=O)(c3ccccc3)c3ccccc3)c2)cc1,inactive
13,O=C(COc1ccc(Cl)cc1[N+](=O)[O-])N1CCCCC1,inactive
14,NS(=O)(=O)c1ccc(CCNC(=O)c2ccc(Cl)cc2[N+](=O)[O-])cc1,inactive
15,Cc1ccc(C(=O)Nc2nc(N)n(-c3ccccc3)n2)cc1,inactive
16,COc1ccc(Cc2nnc(NC(=O)c3cc(OC)c(OC)c(OC)c3)s2)cc1OC,inactive
17,CN(C)c1ccc(/C=N/NC(=O)C(O)c2ccc(Br)cc2)cc1 (centres undefined),inactive
18,Cc1ccc(OCC(=O)Nc2nnc(-c3ccco3)s2)cc1,inactive
19,CC1=NN(c2ccccc2)C(=O)C1C(=O)c1ccc([N+](=O)[O-])cc1 (centres undefined),inactive
20,Oc1ccc2ccccc2c1N=Nc1nccs1,12.6 µM (active)
21,Cc1cc(Oc2ccc(Cl)cc2)nc(SCC(=O)c2ccccc2)n1,inactive
22,CN(Cc1cc2cc(F)ccc2[nH]1)Cc1nc(-c2cnccn2)no1,inactive
23,COCCNc1nc2nonc2nc1N1CCCC1c1nccs1 (centres undefined),inactive
24,Cc1cc(=O)oc2c(C(=O)c3ccccc3)c(OCC(N)=O)ccc12,inactive
